Rows were chosen to be rich in hits. Some 3.5% of all compounds tested hit in one or more screens of this group.
mHTT-CaM PPI inh: disrupts binding of mutant huntingtin to calmodulin; inhibition, % at 15 µM; actives 3.6% (n = 190,000); AlphaScreen His-mHTT/GST-CaM binding, luminescence;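 further: 0% = both proteins with DMSO and 100% = one protein alone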
Pf apPOL inh: Pf-apPOL DNA polymerase inhibition | actives 0.25% (n = 210,000) | Recombinant Pf-apPOL, molecular beacon fluorescence, 1.5 h | inhibition, % at 10 µM
Active calls of the source: *; · = not tested or not shown. No stated cut-off is given here; in the data, active means inhibition above about 50%; inactive means the rest.

SMILES | mHTT-CaM PPI inh | Pf apPOL inh
Nc1nonc1-c1nc2ccccc2n1CC(=O)Nc1ccc(Cl)c(Cl)c1 | 3 | 1
S=C(NCCc1ccccc1)N1CCOCC1 | · | -11
COc1ccc(NC(=O)N2CCC3(CC2)Nc2ccccc2-n2cccc23)c(OC)c1 | 64* | 6
CCOC(=O)Cn1c(C(C)NC(=O)c2ccco2)nc2ccccc21 (stereo not drawn) | -16 | -9
CC(=O)N1CCC2(CC1)N=C(c1ccc(C)cc1C)CC(c1cc(Cl)ccc1O)N2 (stereo not drawn) | 88* | -5
Cn1cc(CCC(=O)NCc2ccccc2Cl)c2ccccc21 | 25 | -15
O=C(CN1CC(c2nc(Cc3ccccc3)no2)C1)c1ccc(Cl)cc1 | 57* | 20
Cc1ccccc1/C=C1\C(=O)Nc2ccc(Br)cc21 | 97* | -4
Cn1c(C(=O)NCC2CCCO2)cc2c1CCN(Cc1cccc(F)c1)C2 (stereo not drawn) | 14 | 3
CC(C)CCNC(=O)C1(C)CCC(=O)N1CCc1c[nH]c2ccccc12 (stereo not drawn) | -7 | -1
O=C1c2ccccc2C(=O)N1Cn1cc(-c2cccc(C(F)(F)F)c2)nn1 | -3 | 2
Cc1ccc(C)c(-c2cc(CN(C(=O)c3ccccc3Cl)C3CC3)no2)c1 | -11 | -2
O=C(CN1C(=O)CCC1=O)Nc1nnc(-c2ccc(OC(F)(F)F)cc2)o1 | -12 | -16
Cc1ccc(C(=O)NC(Nc2ccccc2C)C(Cl)(Cl)Cl)cc1 (stereo not drawn) | -6 | 0
O=C(Nc1cccc([N+](=O)[O-])c1)c1ccc2nc(N3C(=O)CCC3=O)sc2c1 | 4 | -4
Cc1ccc(C(=O)N2CCN(S(=O)(=O)c3ccc(C)cc3)C2c2ccc(N(C)C)cc2)cc1 (stereo not drawn) | 50* | 1
COCCNC(=O)c1ccc2c(c1)NC(=O)C(N1CCCCC1)S2 (stereo not drawn) | -2 | -28
CC(C)(C)c1ccc(/C=C2\C(=O)Nc3ccc(Br)cc32)cc1 | 90* | -7
CCCN1C(=O)Cc2cc(C(=O)N3CCN(c4ccc(F)cc4)CC3)ccc21 | 51* | -5
N#C/C(=C\c1ccc(I)o1)c1nc2ccccc2[nH]1 | -3 | 2
COc1ccccc1-c1nc(C2CCN(C(=O)c3cc4ccccc4[nH]3)CC2)no1 | 100* | 5
Cc1cccc(OCC(=O)Nc2ccccc2C(=O)N2CCCCC2)c1 | -8 | -7
O=C(COc1ccc(C2CCCCC2)cc1)Nc1nccs1 | 3 | 1
Cn1nnc2c(N3CCN(C(=O)C4c5ccccc5Oc5ccccc54)CC3)ncnc21 | 58* | -1
COc1ccccc1C1=NN(C(=O)CN2CCOCC2)C(c2ccccc2Cl)C1 (stereo not drawn) | 38 | -4
SMILES | mHTT-CaM PPI inh | Pf apPOL inh
COc1ccc2nc(C(=O)N3CCC(Cc4ccccc4)CC3)cn2n1 | 32 | -6
O=C1NCC(CN(c2ccccc2)c2ccccc2)O1 (stereo not drawn) | 83* | -3
Cc1ccc(O)c(C(=O)C=Cc2ccccc2Cl)c1 | 17 | -3
COc1ccc(C2=CC(c3ccccc3)SC(N)=N2)cc1 (stereo not drawn) | 11 | ·
CCn1ccnc1N1CCN(C(=O)Cc2ccc(OC)c(OC)c2)CC1 | -2 | -6
COc1nn(C)cc1C(=O)N1CCC(C(=O)NCc2cccs2)CC1 | -16 | -3
COc1ccc(NC(=O)NC(c2ccccc2)c2ccccc2)cc1OC | 62* | -5
O=C(c1ccoc1)N1CCCC2(C1)Nc1ccccc1NC2=NC1CCCC1 (stereo not drawn) | 69* | 4
Cc1nn(C(=O)CCN2C(=O)c3ccccc3C2=O)c(C)c1Br | -3 | 71*
Cc1ccc(C(=O)NCc2ccc(F)cc2)c(Cl)c1 | -11 | -1
CC(=O)N1CCc2sc(C(=O)NCc3cccc(Cl)c3)cc2C1 | 5 | -4
O=C(Nc1ccc2c(c1)OCCO2)C1(c2cccs2)CCCC1 | -7 | -5
COc1ccc(C(=O)CSc2nnc(-c3cc(C)oc3C)o2)cc1OC | 12 | 4
COc1ccc(NC(=O)c2ncn[nH]2)c([N+](=O)[O-])c1 | 100* | -3
COCc1cc(CN2CCCCC2)c(O)c2ncccc12 | 100* | 2
Cc1ccc(S(=O)(=O)Cc2nc(-c3cccc(C)c3)no2)cc1 | -24 | 1
CN(C)c1cccc(C(=O)Nc2cc(-c3cccs3)no2)c1 | 15 | 2
O=C(Cc1nc(-c2ccccn2)n[nH]1)Nc1ccc(F)c(F)c1 | 86* | -14
COc1ccc(CCN2C(=O)CSC2c2ccc(Cl)c(Cl)c2)cc1OC (stereo not drawn) | 100* | 4
Cc1cccc(OCC(=O)N2CCc3c(c(-c4nc(-c5ccc(F)cc5)no4)nn3C)C2)c1 | -2 | -7
Cc1cccc(C(=O)Nc2nccn(-c3cccc(F)c3)c2=O)c1 | -2 | -2
CCCNC(=O)N1CCCC1c1ccc(F)cc1 (stereo not drawn) | -1 | -3
O=C1CC(NCCCN2CCOCC2)C(=O)N1c1ccc(N=Nc2ccccc2)cc1 (stereo not drawn) | 41 | 0
CC(=O)N1CC(c2nc(-c3ccc(F)cc3)no2)C2(CCOCC2)C1 (stereo not drawn) | -10 | -3
O=c1[nH]c2c(=O)[nH]c(=S)[nH]c2nc1C=C(O)c1ccccc1 | · | 90*
SMILES | mHTT-CaM PPI inh | Pf apPOL inh
O=C(Cc1csc(-n2cccc2)n1)NCCc1cccs1 | 4 | -8
Cc1c(NC(=O)c2ncn[nH]2)cccc1-c1nc2cc(Cl)ccc2o1 | 53* | 8
Cc1cc(C)c(S(=O)(=O)NCCC2CCN(C(=O)c3ccc(F)cc3)CC2)cc1C | 56* | 1
COc1ccc(C(=O)Nc2nnc(-c3ccccc3)o2)cc1OC | 12 | -4
Cc1cc(C)cc(C(=O)N2CCC(n3c(-c4ccoc4)nc4cccnc43)C2)c1 (stereo not drawn) | 28 | 0
CC1CN=C2C=C(N3CCN(S(=O)(=O)Cc4cccc(Cl)c4)CC3)N=CN21 (stereo not drawn) | 30 | 2
CCCCC[C@@H](C)N1C[C@H](COCc2ccccc2)Oc2cc(N3CC[C@@H](N(C)C)C3)ccc2S1(=O)=O | -4 | -11
CC(C)c1ccc(N2CC(C(=O)NCc3ccccn3)CC2=O)cc1 (stereo not drawn) | 9 | -4
CC(C)CN1CCn2cc(C(=O)NC3CCCCC3)nc2C1 | 22 | -6
CC(NS(=O)(=O)CCCOc1ccc2c(c1)OCO2)c1ccccc1 (stereo not drawn) | 4 | -7
CCC(C)NC(=O)c1cnn2c(C)c(Cc3c(C)cc(C)cc3C)c(C)nc12 (stereo not drawn) | 27 | 31
CCc1ccccc1NC(=O)c1cc2c(CO)cnc(C)c2oc1=Nc1ccc2c(c1)OCO2 | 7 | 3
COc1ccc(CC(=O)Nc2cc(N3CCOCC3)ncn2)cc1OC | -8 | -4
OC(COC12CC3CC(CC(C3)C1)C2)CN1CCN(c2ccc(F)cc2)CC1 (stereo not drawn) | -3 | -10
CCOC(=O)c1cc2c(c(C(=O)O)c1O)CCCC2 | 0 | -3
Cc1cc(C)cc(NC(=O)Cc2nc(-c3ccccc3)n[nH]2)c1 | -6 | -2
COc1ccc(-c2cc3nc4c(c(=O)n3[nH]2)CN(C(=O)NCc2ccc(F)cc2)CC4)cc1 | 58* | 10
CCCC(=O)Nc1sc(C)c(C)c1C(N)=O | 3 | -2
CSc1ccc(N2CC(c3nnc(NC(=O)c4cccc(F)c4)o3)CC2=O)cc1 (stereo not drawn) | 62* | -1
Cc1cc(=O)c2cc(C(=O)NCc3cccnc3)ccc2[nH]1 | -3 | -2
N#CC1=C(N)Oc2n[nH]c(-c3ccc(Cl)c(Cl)c3)c2C1c1ccc(O)cc1 (stereo not drawn) | 100* | -4
CN(Cc1ccccc1)C(=O)c1cc2cn(C3CC3)cc2s1 | 95* | 2

Screening results (PubChem BioAssay)
